Measurements published in PubChem BioAssay (NCATS).
Records with an inconclusive call do not appear. Activity calls are given as the source filed them. Calls come from the whole dose curve; as a rule, active = well fitted curve in the direction sought with a large enough effect; inconclusive = small, poorly fitted or top-dose-only effect, or another doubt; inactive = no such curve, though single readings can be large or run the other way.

Biological target: Protein phosphatase 1D (Homo sapiens) (UniProt O15297)
Sequence (O15297 whole entry, looked up): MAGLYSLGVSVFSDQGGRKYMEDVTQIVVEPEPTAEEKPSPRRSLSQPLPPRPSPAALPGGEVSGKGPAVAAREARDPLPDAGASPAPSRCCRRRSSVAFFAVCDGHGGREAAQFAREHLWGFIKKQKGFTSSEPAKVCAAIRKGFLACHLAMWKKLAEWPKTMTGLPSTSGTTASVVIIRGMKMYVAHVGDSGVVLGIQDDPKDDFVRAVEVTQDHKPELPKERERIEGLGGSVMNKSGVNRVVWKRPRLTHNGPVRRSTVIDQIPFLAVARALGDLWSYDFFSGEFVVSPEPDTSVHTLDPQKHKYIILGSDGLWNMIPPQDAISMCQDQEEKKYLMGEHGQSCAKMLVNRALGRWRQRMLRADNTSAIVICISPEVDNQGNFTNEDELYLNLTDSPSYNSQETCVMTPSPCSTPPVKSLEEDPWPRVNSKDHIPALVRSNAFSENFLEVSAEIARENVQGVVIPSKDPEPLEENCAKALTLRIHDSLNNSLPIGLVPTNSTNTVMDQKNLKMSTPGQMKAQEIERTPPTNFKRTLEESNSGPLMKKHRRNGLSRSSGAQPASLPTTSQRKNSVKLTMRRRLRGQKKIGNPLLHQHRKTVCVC
Assay: Rhodamine-PBP qHTS Assay for Modulators of WT P53-Induced Phosphatase 1 (WIP1) (AID 1347425); note: % of control where 0% means no effect
Conditions: recombinant WIP1, Rhodamine-PBP phosphate fluorescence, real-time; series mostly up to 57.5 µM; activity change, negative = inhibition: at the top concentration
Text: Assay Provider (PI): Nathan Coussens Ph.D.
National Center for Advancing Translational Sciences (NCATS), Rockville, MD
National Institute of Health (NIH), Bethesda, Maryland
WT P53-Induced Phosphatase 1 (WIP1) is a member of the magnesium-dependent serine/threonine protein phosphatase (PPM) family and is induced by P53 in response to DNA damage. In several human cancers, the WIP1 protein is overexpressed, which is generally associated with a worse prognosis. Although WIP1 is an attractive therapeutic target, no potent, selective, and bioactive small-molecule modulator with favorable pharmacokinetics has been reported. Phosphatase enzymes are among the most challenging targets for small molecules because of the difficulty of achieving both modulator selectivity and bioavailability. Another major obstacle has been the availability of robust and physiologically relevant phosphatase assays that are suitable for high-throughput screening.
Here, we describe two orthogonal biochemical WIP1 activity assays that utilize phosphopeptides from native WIP1 substrates. We optimized a RapidFire MS assay to quantify the enzymatically dephosphorylated peptide reaction product in a 384-well format. Additionally, a redshifted Rhodamine-PBP fluorescence assay was optimized in a 1,536-well format to enable real-time WIP1 activity measurements through the detection of the orthogonal reaction product, Pi. We validated these two optimized assays by quantitative high-throughput screening against the National Center for Advancing Translational Sciences (NCATS) Pharmaceutical Collection and used secondary assays to confirm and evaluate inhibitors identified in the primary screen.
SEQUENCE No. (e.g., 1, 2, 3, etc.); […] (e.g., Cells, Incubation, Reagent, etc.); VALUE; DESCRIPTION
1; Reagent; 3 uL; WIP1 (6.7 nM), Rh-PBP (13.3 uM), columns 1-48
3; Library Compounds; 23 nL; NCATS Pharmaceutical Collection, column 5-48
4; Control Compounds; DMSO in column 2, GSK2830371 (57.5 uM, final) in 3-fold serial dilutions in column 3, GSK2830371 (1.15 uM, final) in column 4
5; Time; 1 hr; incubation
6; Detection; fluorescence (f0); ViewLux, excitation filter = 525 nm, emission filter = 598 nm
7; Reagent; 1 uL; VEPP-pS-QETFS (40 uM), columns 2-48
8; Detection; fluorescence (f1); ViewLux, excitation filter = 525 nm, emission filter = 598 nm
NOTES (numbers refer to sequence above)
1 & 2; Black medium binding Greiner 1536-well plates (# 789176-F); assay buffer: 50 mM Tris-HCl pH 7.5, 30 mM MgCl2, 1mM TCEP, 0.1 mM EGTA, 75 ug/mL BSA; dispensed with a BioRaptr liquid handler (Beckman Coulter).
3 & 4; Kalypsys pintool (equipped with 1536 pinhead, Wako USA) transfer. Tip wash sequence: DMSO, methanol, 3 sec vacuum dry.
5; Room temperature incubation.
7; VEPPL-pS-QETFS in assay buffer dispensed with a BioRaptr; final reaction conditions: 5 nM WIP1, 10 uM VEPPL-pS-QETFS, 10 uM Rh-PBP, 50 mM Tris-HCl pH 7.5, 30 mM MgCl2, 1 mM TCEP, 0.1 mM EGTA, 75 ug/mL BSA.
8; Measurement taken at 1 min intervals for 11 min. Delta readout = f1 - f0.

Row | SMILES | activity change, negative = inhibition
1 | CCC(C)(Oc1ccc(C2(c3ccc(OC(C)(CC)C(=O)O)cc3)CCCCC2)cc1)C(=O)O (stereo not given) | -28.5% (inactive)
2 | Clc1ccc(C(Cn2ccnc2)OCc2ccc(Sc3ccccc3)cc2)c(Cl)c1 (stereo not given) | 21.3% (inactive)
3 | COc1cc2c(N3CCN(C(=O)Nc4ccc(OC(C)C)cc4)CC3)ncnc2cc1OCCCN1CCCCC1 | 23.7% (inactive)
4 | CCCCCCCCOc1ccccc1C(=O)Nc1ccc(C(=O)OCC[N+](C)(CC)CC)cc1 | 49.1% (inactive)
5 | NC(=O)Cc1cccc(C(=O)c2ccccc2)c1N | -16.5% (inactive)
6 | O=C(c1ccccc1)c1ccc2n1CCC2C(=O)O (stereo not given) | 1.47% (inactive)
7 | Cn1c(NCCN(CCO)CCCc2ccc([N+](=O)[O-])cc2)cc(=O)n(C)c1=O | 11.5% (inactive)
8 | CC1(C)NC(=O)N(c2ccc([N+](=O)[O-])c(C(F)(F)F)c2)C1=O | 3.7% (inactive)
9 | COc1ccc2cc([C@H](C)C(=O)O)ccc2c1 | -11.7% (inactive)
10 | Cc1nc(Nc2ncc(C(=O)Nc3c(C)cccc3Cl)s2)cc(N2CCN(CCO)CC2)n1 | 73.2% (inactive)
11 | O=C(OC1C[C@H]2CC[C@@H](C1)[N+]21CCCC1)C(O)(c1ccccc1)c1ccccc1 (stereo not given in full) | 14.1% (inactive)
12 | CN(C)[C@@H](CCOc1cccc2ccccc12)c1ccccc1 | 23.8% (inactive)
13 | CN(c1nccc(=O)[nH]1)C1CCN(c2nc3ccccc3n2Cc2ccc(F)cc2)CC1 | 0.695% (inactive)
14 | Cc1ncc([N+](=O)[O-])n1CC(C)O (stereo not given) | 3.71% (inactive)
15 | NS(=O)(=O)c1cc(C(=O)O)c(NCc2ccco2)cc1Cl | -31.2% (inactive)
16 | Cc1c(OCC(F)(F)F)ccnc1CS(=O)c1nc2ccccc2[nH]1 (stereo not given) | 13.2% (inactive)
17 | Clc1ccc(C(Cn2ccnc2)OCc2c(Cl)cccc2Cl)c(Cl)c1 (stereo not given) | 0.323% (inactive)
18 | S=c1nc[nH]c2nc[nH]c12 | 0.541% (inactive)
19 | CC(C)c1nc(CN(C)C(=O)N[C@H](C(=O)N[C@@H](Cc2ccccc2)C[C@H](O)[C@H](Cc2ccccc2)NC(=O)OCc2cncs2)C(C)C)cs1 | 8.58% (inactive)
20 | CCOC(=O)c1c(C)n(C)c2ccc(O)cc12 | 6.72% (inactive)

Row | SMILES | activity change, negative = inhibition
21 | Cc1cc2c(s1)Nc1ccccc1N=C2N1CCN(C)CC1 | 14.5% (inactive)
22 | C=CCc1cc(OC)c(O)c(C(=O)NCCO)c1 | -5.64% (inactive)
23 | CCCCN(CCCC)CCC(O)c1cc2c(Cl)cc(Cl)cc2c2cc(C(F)(F)F)ccc12 (stereo not given) | 17.4% (inactive)
24 | O=C1CCc2ccc(OCCCCN3CCN(c4cccc(Cl)c4Cl)CC3)cc2N1 | 22.1% (inactive)
25 | CNC[C@H](O)c1ccc(O)c(O)c1 | -6.8% [at 23.8 µM] (inactive)
26 | CC(=O)Nc1ccc(O)cc1 | -4.49% (inactive)
27 | CC[C@]1(O)C[C@H]2CN(CCc3c([nH]c4ccccc34)[C@@](C(=O)OC)(c3cc4c(cc3OC)N(C=O)[C@H]3[C@@](O)(C(=O)OC)[C@H](OC(C)=O)[C@]5(CC)C=CCN6CC[C@]43[C@@H]65)C2)C1 | 25.1% (inactive)
28 | COc1c2occc2cc2ccc(=O)oc12 | 15% (inactive)
29 | CCN(CCO)CCCC(C)Nc1ccnc2cc(Cl)ccc12 (stereo not given) | 13.1% [at 4.81 µM] (inactive)
30 | N=C(N)c1ccc2cc(OC(=O)c3ccc(N=C(N)N)cc3)ccc2c1 | 6.57% (inactive)
31 | COC(=O)N[C@H](C(=O)N[C@@H](Cc1ccccc1)[C@@H](O)CN(Cc1ccc(-c2ccccn2)cc1)NC(=O)[C@@H](NC(=O)OC)C(C)(C)C)C(C)(C)C | 18.9% (inactive)
32 | O=C(O)c1cccnc1Nc1cccc(C(F)(F)F)c1 | -4.85% (inactive)
33 | Cc1nc(-c2ccc(OCC(C)C)c(C#N)c2)sc1C(=O)O | -11.1% (inactive)
34 | COC1=C(OC)C(=O)C(CCCCCCCCCCO)=C(C)C1=O | -0.395% (inactive)
35 | CC(C)[C@H](N)C(=O)OCCOCn1cnc2c(=O)[nH]c(N)nc21 | 2.98% (inactive)
36 | CCc1nc(N)nc(N)c1-c1ccc(Cl)cc1 | 16.7% (inactive)
37 | Cc1ccc(NC(=O)c2ccc(CN3CCN(C)CC3)cc2)cc1Nc1nccc(-c2cccnc2)n1 | 18% (inactive)
38 | CCCc1cc(=O)[nH]c(=S)[nH]1 | 8.42% (inactive)
39 | COc1cc(OC)c(C(=O)CCCN2CCCC2)c(OC)c1 | 13.1% (inactive)
40 | O=C(NC(Cc1cc(=O)[nH]c2ccccc12)C(=O)O)c1ccc(Cl)cc1 (stereo not given) | -2.47% (inactive)
